Experiment [1] is described as follows: NCI Yeast Anticancer Drug Screen. Data for the rad50 strain (AID 155).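 Also: 0% = growth of vehicle-only cultures of the same strain.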 The following applies: S. cerevisiae rad50 strain growth inhibition, active compounds read high. The method in brief:
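Inhibition values express reduced yeast growth in compound-treated cultures relative to vehicle-treated controls.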

The nature of experiment [2]: NCI Yeast Anticancer Drug Screen. Data for the mec2-1 strain (AID 157). The settings on record: S. cerevisiae mec2-1 strain, active compounds read high. In a few lines:
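Each compound was tested on mec2-1 yeast, a strain altered in DNA damage repair or cell cycle control. Growth inhibition is reported relative to vehicle.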

Experiment [3] is described as follows: NCI Yeast Anticancer Drug Screen. Data for the sgs1 mgt1 strain (AID 161).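 Also: 0% = growth of cultures given vehicle only.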 The following applies: S. cerevisiae sgs1 mgt1 strain, active compounds read high. In a few lines:
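Genetically altered yeast, compound exposure, growth inhibition relative to vehicle.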

A short description of experiment [4]: NCI Yeast Anticancer Drug Screen. Data for the cln2 rad14 strain (AID 165).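 Also: 0% = growth equal to vehicle treated cultures.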 The following applies: S. cerevisiae cln2 rad14 strain, active compounds read high. The method in brief: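 Test compounds were added to cln2 rad14 yeast cultures; inhibition of growth was then determined by comparison with vehicle treatment.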
Experiment [5] is described as follows: NCI Yeast Anticancer Drug Screen. Data for the bub3 strain (AID 167). The settings on record: S. cerevisiae bub3 mutant strain, active compounds read high. In a few lines:
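Steps: expose the mutant yeast strain to compound; grow alongside vehicle-treated cultures; measure growth; express inhibition against the vehicle cultures.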

Experiment [6] is described as follows: NCI Yeast Anticancer Drug Screen. Data for the mlh1 rad18 strain (AID 175). The settings on record: S. cerevisiae mlh1 rad18 strain growth inhibition, active compounds read high. In a few lines: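 Inhibition values reflect reduced growth of mutant yeast versus vehicle-treated controls following compound exposure; the mutations affect DNA damage repair.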
Setting [7] is: at 5.0 µM (retest, dose inferred, filed as 0.5).
Where [8] appears, read: at 50.0 µM (retest, dose inferred, filed as 5.0).

About 79,000 compounds went through this panel and 15% of them were active in at least one assay; those are over-represented in the sample as a whole. A number with no mark means an inactive call. The source made the active and inactive calls. Rule as the data show it: active = growth inhibition above about 70%; inactive = the rest.

Regarding `O=C(N/N=C/c1cc(Cl)cc(Cl)c1O)c1ccccc1`, the growth inhibition is 39% in experiment [1] (setting [7]); 22% in experiment [1] (setting [8]); 69.9% in experiment [1] (at 50.0 µM); 41% in experiment [2] (setting [7]); 36% in experiment [2] (setting [8]); 57.5% in experiment [2] (at 50.0 µM). Moreover, the growth inhibition in experiment [3] (setting [7]) is 55%; in experiment [3] (setting [8]) it was 48%; in experiment [3] (at 50.0 µM) it was 69.6%; in experiment [4] (setting [7]) it was 14%; in experiment [4] (setting [8]), 1%; in experiment [4] (at 50.0 µM), 33.6%. The growth inhibition was 46% in experiment [5] (setting [7]); 30% in experiment [5] (setting [8]); 71.6% (active) in experiment [5] (at 50.0 µM); 45% in experiment [6] (setting [7]); 40% in experiment [6] (setting [8]); 69.8% in experiment [6] (at 50.0 µM).

As to `O=C(NNc1ccccc1)C(O)C(O)C(O)C(O)C(O)C(O)C(O)CO` (configuration not stated), the growth inhibition in experiment [1] (setting [7]) is 17%; in experiment [1] (setting [8]) it was 87% (active); in experiment [1] (at 50.0 µM), 69.1%; in experiment [2] (setting [7]), 10%; in experiment [2] (setting [8]), 78% (active); in experiment [2] (at 50.0 µM), 39.4%. In addition, the growth inhibition in experiment [3] (setting [7]) is 10%; in experiment [3] (setting [8]), 82% (active); in experiment [3] (at 50.0 µM) it was 88.1% (active); in experiment [4] (setting [7]) it was 3%; in experiment [4] (setting [8]) it was 82% (active); in experiment [4] (at 50.0 µM), 95.9% (active). The growth inhibition in experiment [5] (setting [7]) was 1%; in experiment [5] (setting [8]) it was 94% (active); in experiment [5] (at 50.0 µM) it was 88.3% (active); in experiment [6] (setting [7]) it was 45%; in experiment [6] (setting [8]), 96% (active); in experiment [6] (at 50.0 µM), 92.8% (active).

Take `Cc1c2cnccc2c(C)c2c1c1ccccc1n2CCOC(=O)c1ccccc1`: the growth inhibition in experiment [1] (setting [7]) is 9%; in experiment [1] (setting [8]) it was 94% (active); in experiment [1] (at 50.0 µM) it was 96.4% (active); in experiment [2] (setting [7]) it was -4%; in experiment [2] (setting [8]) it was 78% (active); in experiment [2] (at 50.0 µM), 87.8% (active). The growth inhibition was 1% in experiment [3] (setting [7]); 81% (active) in experiment [3] (setting [8]); 89.7% (active) in experiment [3] (at 50.0 µM); 39% in experiment [4] (setting [7]); 82% (active) in experiment [4] (setting [8]); 75.2% (active) in experiment [4] (at 50.0 µM). Moreover, the growth inhibition in experiment [5] (setting [7]) was 8%; in experiment [5] (setting [8]), 87% (active); in experiment [5] (at 50.0 µM) it was 90.3% (active); in experiment [6] (setting [7]), 10%; in experiment [6] (setting [8]), 87% (active); in experiment [6] (at 50.0 µM) it was 91.5% (active).

As for `Clc1ccc(C2SCc3nc4ccccc4n32)cc1Cl` (configuration not stated), the growth inhibition in experiment [1] (setting [7]) was -8%; in experiment [1] (setting [8]), 95% (active); in experiment [1] (at 50.0 µM), 97.2% (active); in experiment [2] (setting [7]), 1%; in experiment [2] (setting [8]) it was 97% (active); in experiment [2] (at 50.0 µM), 98.1% (active). The growth inhibition was 15% in experiment [3] (setting [7]); 96% (active) in experiment [3] (setting [8]); 98% (active) in experiment [3] (at 50.0 µM); -16% in experiment [4] (setting [7]); 95% (active) in experiment [4] (setting [8]); 95.6% (active) in experiment [4] (at 50.0 µM). For the same molecule, the growth inhibition in experiment [5] (setting [7]) was 7%; in experiment [5] (setting [8]), 96% (active); in experiment [5] (at 50.0 µM), 96.8% (active); in experiment [6] (setting [7]), 3%; in experiment [6] (setting [8]) it was 96% (active); in experiment [6] (at 50.0 µM), 95% (active).

Take `c1ccc2c(c1)oc1cc3c(cc12)CCCN3`: the growth inhibition is 18% in experiment [1] (setting [7]); 97% (active) in experiment [1] (setting [8]); 91.7% (active) in experiment [1] (at 50.0 µM); 19% in experiment [2] (setting [7]); 98% (active) in experiment [2] (setting [8]); 10.3% in experiment [2] (at 50.0 µM). Further, the growth inhibition was 7% in experiment [3] (setting [7]); 98% (active) in experiment [3] (setting [8]); 74.7% (active) in experiment [3] (at 50.0 µM); 3% in experiment [4] (setting [7]); 97% (active) in experiment [4] (setting [8]); 4.4% in experiment [4] (at 50.0 µM). Moreover, the growth inhibition in experiment [5] (setting [7]) is 19%; in experiment [5] (setting [8]), 98% (active); in experiment [5] (at 50.0 µM), 77.7% (active); in experiment [6] (setting [7]), 18%; in experiment [6] (setting [8]), 98% (active); in experiment [6] (at 50.0 µM) it was 43.5%.

As for `CC(C)Cn1cnc2c(SCc3ccccc3[N+](=O)[O-])nc(N)nc21`, the growth inhibition in experiment [1] (setting [7]) is 2%; in experiment [1] (setting [8]), -4%; in experiment [1] (at 50.0 µM), 90% (active); in experiment [2] (setting [7]) it was -4%; in experiment [2] (setting [8]), -2%; in experiment [2] (at 50.0 µM), 96% (active). For the same molecule, the growth inhibition is 0% in experiment [3] (setting [7]); -2% in experiment [3] (setting [8]); 56% in experiment [3] (at 50.0 µM); -22% in experiment [4] (setting [7]); -3% in experiment [4] (setting [8]); 82.2% (active) in experiment [4] (at 50.0 µM). Also, the growth inhibition was -1% in experiment [5] (setting [7]); -4% in experiment [5] (setting [8]); 96.8% (active) in experiment [5] (at 50.0 µM); 1% in experiment [6] (setting [7]); 2% in experiment [6] (setting [8]); 84.8% (active) in experiment [6] (at 50.0 µM).

Turning to `Cc1cc(N/N=C(\c2ccccc2)c2ccccn2)nc2ccccc12`, the growth inhibition is 33% in experiment [1] (setting [7]); 91% (active) in experiment [1] (setting [8]); 96.9% (active) in experiment [1] (at 50.0 µM); 10% in experiment [2] (setting [7]); 91% (active) in experiment [2] (setting [8]); 97.8% (active) in experiment [2] (at 50.0 µM). Moreover, the growth inhibition in experiment [3] (setting [7]) is 14%; in experiment [3] (setting [8]), 83% (active); in experiment [3] (at 50.0 µM), 96.5% (active); in experiment [4] (setting [7]) it was -7%; in experiment [4] (setting [8]), 69%; in experiment [4] (at 50.0 µM) it was 97.6% (active). The growth inhibition in experiment [5] (setting [7]) was 19%; in experiment [5] (setting [8]) it was 90% (active); in experiment [5] (at 50.0 µM) it was 97.4% (active); in experiment [6] (setting [7]) it was 25%; in experiment [6] (setting [8]), 92% (active); in experiment [6] (at 50.0 µM), 97.5% (active).

Regarding `O=C(NCc1ccc(F)cc1)c1ccc(C(=O)NCc2ccc(F)cc2)cc1`, the growth inhibition in experiment [1] (setting [7]) is 1%; in experiment [1] (setting [8]) it was -4%; in experiment [1] (at 50.0 µM), -6.6%; in experiment [2] (setting [7]) it was -19%; in experiment [2] (setting [8]) it was 21%; in experiment [2] (at 50.0 µM), -4.05%. The growth inhibition in experiment [3] (setting [7]) is -13%; in experiment [3] (setting [8]) it was 2%; in experiment [3] (at 50.0 µM), -13.1%; in experiment [4] (setting [7]), 2%; in experiment [4] (setting [8]) it was 6%; in experiment [4] (at 50.0 µM), 58.4%. Moreover, the growth inhibition is 1% in experiment [5] (setting [7]); 7% in experiment [5] (setting [8]); -6.9% in experiment [5] (at 50.0 µM); -8% in experiment [6] (setting [7]); -20% in experiment [6] (setting [8]); -10.1% in experiment [6] (at 50.0 µM).

Regarding `CN=C(NC1CCCCC1)c1ccc(NC(=O)c2ccc(C(=O)Nc3ccc(C(=NC)NC4CCCCC4)cc3)cc2)cc1`, the growth inhibition is 0% in experiment [1] (setting [7]); 81% (active) in experiment [1] (setting [8]); 69.5% in experiment [1] (at 50.0 µM); 2% in experiment [2] (setting [7]); 59% in experiment [2] (setting [8]); 24% in experiment [2] (at 50.0 µM). Further, the growth inhibition in experiment [3] (setting [7]) is 6%; in experiment [3] (setting [8]), 96% (active); in experiment [3] (at 50.0 µM), 85.5% (active); in experiment [4] (setting [7]), 6%; in experiment [4] (setting [8]), 65%; in experiment [4] (at 50.0 µM), 92% (active). In addition, the growth inhibition in experiment [5] (setting [7]) is -1%; in experiment [5] (setting [8]), 74% (active); in experiment [5] (at 50.0 µM), 33.7%; in experiment [6] (setting [7]) it was -1%; in experiment [6] (setting [8]), 99% (active); in experiment [6] (at 50.0 µM), 94.8% (active).
